Reference: PubChem BioAssay (NCI)
The panel holds about 83,000 compounds, 20% with a hit somewhere; the sample as a whole holds those more often.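 Percent growth is the endpoint: 0 to 100 indicates growth inhibition (40 means 60% inhibition), 0 means no net growth, and negative values indicate cell death.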 Values without a mark were called inactive. Calls of active or inactive are those of the source. The calls were made as follows: active = growth percent below 10; inactive = the rest.

How the values were obtained:
Experiment in all cases: NCI-60 one-dose screen, 48 h (100 = growth as untreated, 0 = no growth, -100 = all killed)
Conditions in all cases: 10 µM unless noted
[1] = tested on: DU-145 prostate
[2] = tested on: K-562 leukemia
[3] = tested on: MALME-3M melanoma
[4] = tested on: MDA-MB-231 breast
[5] = tested on: RXF 393 renal
[6] = tested on: SF-268 CNS
[7] = tested on: SF-295 CNS
[8] = tested on: SF-539 CNS
[9] = tested on: UACC-257 melanoma
[10] = tested on: M14 melanoma
[11] = tested on: HCT-15 colon
[12] = tested on: HT29 colon
[13] = tested on: SNB-75 CNS
[14] = tested on: U251 CNS
[15] = tested on: SK-MEL-5 melanoma
[16] = tested on: UACC-62 melanoma
[17] = tested on: LOX IMVI melanoma
[18] = tested on: SK-MEL-28 melanoma
[19] = tested on: PC-3 prostate
[20] = tested on: SNB-19 CNS

Compound	growth [1]	growth [2]	growth [3]	growth [4]	growth [5]	growth [6]	growth [7]	growth [8]	growth [9]	growth [10]	growth [11]	growth [12]	growth [13]	growth [14]	growth [15]	growth [16]	growth [17]	growth [18]	growth [19]	growth [20]
COc1ccc(Cl)cc1Nc1nc(C(F)(F)F)ccc1C(=O)N/N=C/c1cccnc1	53.7%	36.1%	42.6%	49.3%	60.9%	48.9%	81.6%	45.9%	72.7%	52.9%	29.1%	49.6%	67.1%	40.4%	22.2%	50.9%	36.3%	59.9%	–	–
COc1ccc(-c2cc(NC(=O)Nc3ccc(O)cc3)no2)cc1	66.7%	29.2%	78%	67.5%	90.9%	62.2%	58.9%	69.5%	84.6%	35.1%	49.5%	98.8%	62.6%	–	82.3%	44.5%	7.79% (active)	101%	57.6%	–
CCc1ccc(C(c2ccc(CC)cc2)C(Cl)(Cl)CCl)cc1	110%	106%	96.6%	88.7%	131%	93.7%	105%	96.3%	110%	100%	89.7%	76.8%	80.6%	89%	90%	88.2%	–	92.4%	80.5%	–
c1ccc(CSc2ncnc3nc[nH]c23)nc1	113%	96.7%	103%	97.6%	119%	109%	104%	99.5%	120%	101%	103%	112%	97.2%	113%	100%	88.4%	106%	128%	–	–
OCCNCCNc1c2ccccc2nc2ccccc12	88.3%	69.8%	42.1%	57.9%	102%	55.9%	95.4%	69.8%	102%	90.9%	97.2%	58%	93.3%	55.3%	88.4%	–	37.8%	114%	87.5%	–
CC(C)(C)n1cc(-c2ccnc(NCCNS(=O)(=O)c3ccccc3)c2)c(-c2cccc(O)c2)n1	68.9%	7.69% (active)	59.4%	42.7%	61.6%	63.3%	48.3%	52.2%	65.8%	53.9%	9.17% (active)	15.6%	–	52%	23.2%	70.1%	20.4%	–	41.5%	80.8%
CN(CC(=O)N(Cc1ccc(C2CCCCC2)cc1)c1ccc(C(=O)NO)cc1)S(=O)(=O)c1c(F)c(F)c(F)c(F)c1F	78.3%	20.6%	86.4%	40.3%	71.2%	87%	108%	92.7%	102%	67.9%	-35.4% (active)	0.552% (active)	84.5%	48.8%	99.6%	94.5%	–	86.8%	88.1%	–
C=CC[N+]1(CCO)CCN=C1CCCCCCCCCCCCC (centres undefined)	-90.4% (active)	-53.9% (active)	-61.9% (active)	-70.1% (active)	-55.3% (active)	-60.6% (active)	47.5%	-96.6% (active)	-80.3% (active)	-86.2% (active)	-74.5% (active)	-92.2% (active)	-78.3% (active)	-87.8% (active)	-95% (active)	-96.5% (active)	-87.9% (active)	-69.5% (active)	-29.9% (active)	–
CC(=O)Nc1ccc2c(c1)c(NC(C)=O)nn2C(=O)Nc1ccc(Cc2ccccc2)cc1	83%	18.2%	86.5%	69.9%	92.6%	46.6%	54%	80.9%	87.2%	63%	78.8%	89.1%	106%	69.5%	109%	20%	53.6%	141%	63.5%	–
CN1CCN(Cc2ccc(NC(=O)c3cncc(C#Cc4c(N)ncc5ccc(C#N)cc45)c3)cc2C(F)(F)F)CC1	-60.2% (active)	-39.3% (active)	-81.9% (active)	-82% (active)	-76.6% (active)	-43.3% (active)	85.9%	39.7%	68.7%	-45.5% (active)	-81.8% (active)	-75.7% (active)	–	-69.4% (active)	-35.5% (active)	-68.5% (active)	-79.8% (active)	–	-52.1% (active)	-79.1% (active)
Cc1cc(Cl)ccc1Nc1nc(C(F)(F)F)ccc1C(=O)N/N=C/c1ccc(F)cc1	35.2%	5.33% (active)	6.12% (active)	-9.74% (active)	17.8%	19.6%	17.4%	24.6%	8.52% (active)	2.84% (active)	6.36% (active)	4.55% (active)	42%	3.86% (active)	5.06% (active)	15.4%	0.251% (active)	34.1%	–	–
COc1ccc(CCN2CCCn3c2nc2ccccc2c3=O)cc1	16.4%	13.1%	59.8%	42.5%	-0.0509% (active)	56.9%	20.4%	-16.3% (active)	81.3%	21.4%	22.2%	11.8%	17.5%	29%	15.5%	–	15.1%	49.6%	42%	–
COc1ccc2c(c1)C(=O)/C(=C/c1cccc(OCC(=O)Nc3nc4c(s3)CCCC4)c1)O2	32.9%	-46.8% (active)	-67.6% (active)	23.5%	-43.8% (active)	-26.9% (active)	52.1%	-83.2% (active)	-22.4% (active)	-27.4% (active)	-15.7% (active)	-74.3% (active)	19%	41.9%	-14% (active)	79.1%	-70.3% (active)	38.1%	–	–
NS(=O)(=O)c1ccc(Nc2nc3n[nH]c(Nc4ccccc4)c3c(=O)[nH]2)cc1	102%	96%	103%	97.7%	115%	97%	102%	97.1%	97%	94.2%	108%	101%	70.8%	101%	99%	105%	101%	111%	–	–
Oc1ccccc1N=Cc1c(O)ccc2ccccc12	82.3%	80.3%	82.9%	57%	79.2%	78.4%	53.9%	80%	93.2%	62.7%	77.8%	82.9%	69.8%	83.3%	77.3%	–	61.7%	113%	61.3%	–
COc1cc(C#N)cc(OC)c1OCCN(CCOc1c(OC)cc(C#N)cc1OC)S(=O)(=O)c1ccc(C)cc1	115%	94%	108%	112%	70.9%	107%	94.2%	105%	97.7%	99.7%	108%	111%	92.7%	103%	61.8%	96.8%	93.1%	118%	–	–
CCN(CC)Cc1cc(Nc2c3ccccc3nc3cc(Cl)ccc23)ccc1O	-16.2% (active)	-40.8% (active)	-91.4% (active)	-65.2% (active)	-91.4% (active)	-76.9% (active)	-38.3% (active)	-100% (active)	-94.8% (active)	-99.6% (active)	-28.6% (active)	-38.3% (active)	-100% (active)	-51.6% (active)	-100% (active)	-97.2% (active)	-86.5% (active)	-79.3% (active)	-41.5% (active)	–
